This passage reports Potency and outcome results from PubChem BioAssay (NCATS).

Inconclusive results are not listed. Active and inactive are the calls of the source. Unless noted, calls follow the shape of the dose curve; as a rule, active = well fitted curve in the direction sought with a large enough effect in the repeat runs; inconclusive = weak or mixed curves; inactive = no such curve, though single readings can be large; an effect the other way counts as inactive or inconclusive.

Test [1] addresses Cytochrome P450 3A4 (Homo sapiens) (UniProt P08684). Kind of test: qHTS Assay for Activators of Cytochrome P450 3A4 (AID 885; active = well fitted curve in the direction sought with a large enough effect; an effect the other way counts as inactive or inconclusive; also: nearly all actives have a fitted effect of over 65% in size). The essentials:
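Activators are scored by enhanced luminescence from CYP3A4 conversion of luciferin-PPXE (25uM, equal to KM) to luciferin, after 60 min at RT with an NADPH-regenerating system.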
(In qHTS, concentration-response curves come from the screen itself.)

Test [2] in a line: Confirmation and Secondary Assay for Modulators of Hemoglobin Beta Chain Splicing at IVS2 654 locus (AID 910; active = well fitted curve in the direction sought with a large enough effect; an effect the other way counts as inactive or inconclusive;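 also: per-well total GFP intensity by laser scanning cytometry after 2-day treatment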). The essentials: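 HeLa cells stably carrying EGFP interrupted by mutant beta-globin IVS2-654 intron (CMV-driven) were treated with compound for 2 days at 37C; corrected splicing was scored as total peak GFP intensity per well (488 nm excitation, 500-520 nm emission).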

Test [3] is described as follows: Confirmation and Secondary Assay for Modulators of Hemoglobin Beta Chain Splicing at IVS2 705 locus (AID 930; active = well fitted curve in the direction sought with a large enough effect; an effect the other way counts as inactive or inconclusive;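 also: HeLa cells stably expressing the EGFP-705 splicing reporter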). In outline: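 Fluorescence gain (488 nm laser, 500-520 nm PMT) reflects restored correct splicing of a mutant IVS2-705 intron inside EGFP in stably transfected HeLa cells after 2-day compound treatment.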
The target in test [4] is ATP-dependent 6-phosphofructokinase (Trypanosoma brucei brucei) (UniProt O15648). Kind of test: qHTS Assay to Find Inhibitors of T. brucei phosphofructokinase: hit validation (AID 492961; active = well fitted curve in the direction sought with a large enough effect; an effect the other way counts as inactive or inconclusive;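 also: luminescence reports ADP formed as PFK phosphorylates fructose-6-phosphate with ATP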). The essentials: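 Reaction: 0.1 M triethanolamine pH 8.0, 5 mM MgCl2, F6P 0.5 mM, ATP 0.1 mM, PFK 1.25 nM, 45 min RT. Read-out: ADP-Glo luminescence. Analysis: concentration-response fits, classed by r2 and efficacy.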

Test [5] addresses Ubiquitin carboxyl-terminal hydrolase 1 (Homo sapiens) (UniProt O94782). Kind of test: Inhibitors of USP1/UAF1: Pilot qHTS (AID 504865; active = well fitted curve in the direction sought with a large enough effect; an effect the other way counts as inactive or inconclusive;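 also: rhodamine fluorescence freed from ubiquitin-rhodamine substrate followed over time; top concentration of the series differs between compounds; nearly all actives have a fitted effect of over 35% in size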). The essentials: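 Kinetic fluorescence assay: 1nM USP1/UAF1, 15 min compound preincubation, then 150nM Ub-Rho; 480/540 nm.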
Test [6] addresses Luciferin 4-monooxygenase (Photinus pyralis) (UniProt P08659). Kind of test: Biochemical firefly luciferase enzyme assay for NPC (AID 624030; active = well fitted curve in the direction sought with a large enough effect; an effect the other way counts as inactive or inconclusive;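 also: purified P. pyralis luciferase at 10 nM with luciferin and ATP substrate; nearly all actives have a fitted effect of over 70% in size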). The essentials:
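Counter-screen for direct inhibition of the luciferase enzyme by approved-drug library compounds, run at 10 nM enzyme in 50 mM Tris acetate (final). Luminescence was read within 5 min of enzyme-buffer addition and normalized to PTC124 versus DMSO (0%).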

The nature of test [7]: S16 Schwann cell viability assay (CellTiter-Glo assay) (AID 624031; active = well fitted curve in the direction sought with a large enough effect; an effect the other way counts as inactive or inconclusive;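 also: native untransfected S16 rat Schwann cells; cellular ATP luminescence as a viability measure; nearly all actives have a fitted effect of over 70% in size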). In outline: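 Parental S16 cells, 24 h compound, 37 °C. ATP-luminescence viability; DMSO = 0% activity, empty wells as reference; curves classified by fit quality and efficacy.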
On the technique in general: In ATP-based viability assays light output follows the ATP content of the culture.

Test [8] in a line: S16 Schwann cell PMP22 intronic element firefly luciferase assay (AID 624032; active = well fitted curve in the direction sought with a large enough effect; an effect the other way counts as inactive or inconclusive; also: nearly all actives have a fitted effect of over 30% in size). The essentials:
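Rat S16 Schwann cells stably carrying a PMP22 intronic element-driven Fluc reporter were seeded overnight, then exposed to compounds for 24 h at 37 °C. Luminescence was normalized to PTC124 (positive control) and DMSO (0% activity).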

Test [9] can be described thus: S16 Schwann cell PMP22 intronic element beta-lactamase assay (AID 624044; calls by dose curve; also: nearly all actives have a fitted effect of over 15% in size). The essentials:
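Beta-lactamase reporter under a PMP22 intronic regulatory element in stable S16 rat Schwann cells; 24 h compound exposure. 460 nm blue signal normalized between DMSO (0%) and potassium clavulanate, with 535 nm FRET tracking viability; curves classed by r2 and response.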

In test [10] the target is Cytochrome P450 2D6 (Homo sapiens) (UniProt P10635). Kind of test: Cytochrome P450 family 2 subfamily D member 6 (CYP2D6) small molecule antagonists: luciferase biochemical (cell-free) qHTS assay (AID 1645840). Also: nearly all actives have a fitted effect of over 55% in size. Also: potency is read from the fitted curve at half-maximal effect. The essentials: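 P450-Glo CYP2D6 system: proluciferin substrate converted by enzyme to luciferin, read by luminescence proportional to activity. Enzyme-substrate mix with compound 10 min at room temperature, then NADPH regeneration 1 h before detection reagent.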

The target in test [11] is Cytochrome P450 3A4 (Homo sapiens) (UniProt P08684). Kind of test: Cytochrome P450 family 3 subfamily A member 4 (CYP3A4) small molecule antagonists: luciferase qHTS assay (AID 1645841). Also: nearly all actives have a fitted effect of over 45% in size. Also: potency is read from the fitted curve at half-maximal effect. The essentials:
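P450-Glo CYP3A4 enzyme with proluciferin substrate was preincubated with DMSO-dissolved compounds for 10 min at room temperature. NADPH regeneration solution started a 1 h reaction. Detection reagent stopped it, and luminescence was read after 20 min.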

Test [12] has as its target Cytochrome P450 2C9 (Homo sapiens) (UniProt P11712). Kind of test: Cytochrome P450 family 2 subfamily C member 9 (CYP2C9) small molecule antagonists: luciferase biochemical (cell-free) qHTS assay (AID 1645842). Also: nearly all actives have a fitted effect of over 55% in size. Also: potency is read from the fitted curve at half-maximal effect. The essentials: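 P450-Glo CYP2C9 system: proluciferin substrate with enzyme in mix containing 0.4% BSA, 10 min at room temperature, then NADPH regeneration solution added and incubated 1 h at 37C. Detection reagent stopped reaction; luminescence read after 20 min as RLU.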

The next test has as its system CP238. Kind of test: qHTS profiling for inhibitors of Plasmodium falciparum proliferation (AID 504749; active = well fitted curve in the direction sought with a large enough effect; an effect the other way counts as inactive or inconclusive; also: nearly all actives have a fitted effect of over 60% in size). The conditions noted are these: P. falciparum in erythrocytes, SYBR Green DNA, 72 h; series mostly up to 12.8 µM. The essentials: (§1)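 Quantitative HTS: compounds pinned into medium, infected erythrocytes added (0.3% parasitemia, 2.5% hematocrit), 72 h culture at 37 C under 5% CO2. Saponin/Triton lysis with SYBR Green I, overnight RT, then fluorescence read.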

The next test relates to CP286. The test is described as above. To be noted: P. falciparum in erythrocytes, SYBR Green DNA, 72 h; series mostly up to 12.8 µM. In outline:
as §1

Chain of Cytochrome P450 3A4 (Homo sapiens) (P08684 whole entry, looked up): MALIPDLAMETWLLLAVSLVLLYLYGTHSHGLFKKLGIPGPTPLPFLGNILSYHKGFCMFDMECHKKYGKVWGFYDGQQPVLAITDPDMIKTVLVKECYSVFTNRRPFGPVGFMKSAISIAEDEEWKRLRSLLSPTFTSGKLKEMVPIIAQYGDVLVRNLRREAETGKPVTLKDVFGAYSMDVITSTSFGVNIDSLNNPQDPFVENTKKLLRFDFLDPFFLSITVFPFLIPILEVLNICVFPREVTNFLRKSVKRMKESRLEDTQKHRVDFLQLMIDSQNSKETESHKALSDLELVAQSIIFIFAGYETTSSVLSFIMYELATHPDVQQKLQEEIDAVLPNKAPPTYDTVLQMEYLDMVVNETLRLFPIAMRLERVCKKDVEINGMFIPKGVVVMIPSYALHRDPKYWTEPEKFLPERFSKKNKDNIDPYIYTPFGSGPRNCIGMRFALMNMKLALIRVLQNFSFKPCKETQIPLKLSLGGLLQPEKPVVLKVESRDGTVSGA
Chain of Cytochrome P450 2C9 (Homo sapiens) (P11712 whole entry, looked up): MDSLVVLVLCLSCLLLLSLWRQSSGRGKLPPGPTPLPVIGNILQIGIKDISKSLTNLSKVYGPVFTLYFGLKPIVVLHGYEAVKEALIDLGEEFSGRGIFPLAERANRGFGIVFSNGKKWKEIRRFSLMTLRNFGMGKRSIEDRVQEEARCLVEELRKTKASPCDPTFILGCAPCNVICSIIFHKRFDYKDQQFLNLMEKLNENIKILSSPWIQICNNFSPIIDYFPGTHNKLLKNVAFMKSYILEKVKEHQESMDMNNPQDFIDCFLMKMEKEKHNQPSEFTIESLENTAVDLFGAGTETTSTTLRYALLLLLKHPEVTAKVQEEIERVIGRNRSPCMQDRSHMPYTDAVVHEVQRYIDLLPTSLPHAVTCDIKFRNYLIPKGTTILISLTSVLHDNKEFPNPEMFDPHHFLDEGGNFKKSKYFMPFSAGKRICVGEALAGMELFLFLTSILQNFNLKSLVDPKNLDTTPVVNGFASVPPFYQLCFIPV
Chain of Cytochrome P450 2D6 (Homo sapiens) (P10635 whole entry, looked up): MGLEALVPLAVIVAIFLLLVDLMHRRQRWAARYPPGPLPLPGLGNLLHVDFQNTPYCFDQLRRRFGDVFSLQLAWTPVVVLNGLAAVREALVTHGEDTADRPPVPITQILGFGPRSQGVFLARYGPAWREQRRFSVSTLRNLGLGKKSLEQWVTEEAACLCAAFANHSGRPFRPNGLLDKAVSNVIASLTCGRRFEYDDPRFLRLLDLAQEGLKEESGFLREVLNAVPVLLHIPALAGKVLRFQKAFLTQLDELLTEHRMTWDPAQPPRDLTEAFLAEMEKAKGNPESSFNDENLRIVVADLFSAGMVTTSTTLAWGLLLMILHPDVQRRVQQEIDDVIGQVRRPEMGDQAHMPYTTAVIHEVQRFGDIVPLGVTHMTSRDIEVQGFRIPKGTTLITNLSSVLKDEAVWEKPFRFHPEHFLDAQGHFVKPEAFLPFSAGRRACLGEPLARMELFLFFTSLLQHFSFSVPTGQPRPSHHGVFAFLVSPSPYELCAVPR
Chain of Luciferin 4-monooxygenase (Photinus pyralis) (P08659 whole entry, looked up): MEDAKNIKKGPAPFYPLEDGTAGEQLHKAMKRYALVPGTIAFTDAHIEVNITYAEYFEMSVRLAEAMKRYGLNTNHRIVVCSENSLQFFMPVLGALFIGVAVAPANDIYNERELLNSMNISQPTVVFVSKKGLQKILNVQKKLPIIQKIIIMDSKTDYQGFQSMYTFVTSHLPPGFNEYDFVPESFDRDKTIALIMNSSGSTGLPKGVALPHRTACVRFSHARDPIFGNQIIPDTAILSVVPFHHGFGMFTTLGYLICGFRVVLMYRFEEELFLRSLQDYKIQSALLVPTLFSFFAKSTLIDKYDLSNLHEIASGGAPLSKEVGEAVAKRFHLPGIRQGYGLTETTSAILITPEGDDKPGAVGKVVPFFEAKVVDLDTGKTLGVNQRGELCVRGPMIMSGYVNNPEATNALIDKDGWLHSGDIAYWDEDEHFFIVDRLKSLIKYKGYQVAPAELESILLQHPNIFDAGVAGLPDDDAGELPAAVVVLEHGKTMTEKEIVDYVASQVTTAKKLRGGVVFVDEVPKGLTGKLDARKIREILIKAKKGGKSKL
Chain of Ubiquitin carboxyl-terminal hydrolase 1 (Homo sapiens) (O94782 whole entry, looked up): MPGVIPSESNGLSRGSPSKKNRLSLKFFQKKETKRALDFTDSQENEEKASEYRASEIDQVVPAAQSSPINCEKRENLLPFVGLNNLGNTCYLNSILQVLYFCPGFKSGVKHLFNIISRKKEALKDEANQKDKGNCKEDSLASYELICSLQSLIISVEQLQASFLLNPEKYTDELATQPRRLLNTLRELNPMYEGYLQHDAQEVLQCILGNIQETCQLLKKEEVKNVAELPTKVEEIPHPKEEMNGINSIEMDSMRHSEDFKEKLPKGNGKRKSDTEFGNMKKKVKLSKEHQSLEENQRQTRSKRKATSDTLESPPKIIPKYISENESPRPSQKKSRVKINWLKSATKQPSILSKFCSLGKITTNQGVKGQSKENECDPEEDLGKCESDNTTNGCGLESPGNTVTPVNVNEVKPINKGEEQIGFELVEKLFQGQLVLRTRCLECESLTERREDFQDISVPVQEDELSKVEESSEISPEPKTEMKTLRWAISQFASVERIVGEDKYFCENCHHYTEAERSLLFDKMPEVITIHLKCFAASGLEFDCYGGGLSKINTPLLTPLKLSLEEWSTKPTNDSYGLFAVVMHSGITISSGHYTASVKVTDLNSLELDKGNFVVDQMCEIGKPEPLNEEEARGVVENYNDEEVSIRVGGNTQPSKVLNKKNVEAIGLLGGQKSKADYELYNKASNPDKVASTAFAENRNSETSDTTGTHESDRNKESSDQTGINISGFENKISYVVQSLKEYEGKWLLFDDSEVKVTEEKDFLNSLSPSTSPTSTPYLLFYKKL
Chain of ATP-dependent 6-phosphofructokinase (Trypanosoma brucei brucei) (O15648 whole entry, looked up): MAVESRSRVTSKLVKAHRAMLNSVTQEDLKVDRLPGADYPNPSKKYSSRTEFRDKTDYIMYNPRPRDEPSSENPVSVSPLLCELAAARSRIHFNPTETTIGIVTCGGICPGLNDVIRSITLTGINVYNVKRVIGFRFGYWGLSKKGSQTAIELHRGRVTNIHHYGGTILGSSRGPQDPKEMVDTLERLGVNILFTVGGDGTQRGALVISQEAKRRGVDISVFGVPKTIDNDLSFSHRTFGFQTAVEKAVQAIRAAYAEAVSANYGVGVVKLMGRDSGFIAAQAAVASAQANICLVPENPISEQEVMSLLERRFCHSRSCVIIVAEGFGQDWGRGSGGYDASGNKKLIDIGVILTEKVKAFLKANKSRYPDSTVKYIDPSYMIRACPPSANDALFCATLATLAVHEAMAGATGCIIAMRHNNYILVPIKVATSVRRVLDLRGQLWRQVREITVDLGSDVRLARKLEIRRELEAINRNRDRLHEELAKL

For the compound `O=C(O)CN(CC(=O)O)Cc1cc2c(-c3ccccc3C(=O)O)c3cc(CN(CC(=O)O)CC(=O)O)c(=O)cc-3oc2cc1O`, the Potency entry in test [1], in test [2], in test [3], in [5], in test [6] and in test [8] was “inactive” each time. For the same compound, the Potency entry (in test [9]; in [10]; in test [11]; in test [12]; in the test on CP238; in the test on CP286) was “inactive” each time. The result in [4] and in [7] was inactive.

For the compound `COc1ccc(Cn2c(CCC(=O)Nc3cccc(OC)c3)nc3cccnc32)cc1`, the Potency in test [10] was 2.68 µM (active).

`Cc1onc(-c2c(F)cccc2Cl)c1C(=O)Cl`: the Potency result in [10] is “inactive”.

As for `COc1ccc(Br)c2c1-c1nc(NC(=O)c3ccccc3SC)sc1C2`, in test [10], the Potency result was “inactive”.

With `Cc1ccc(Nc2nc3nonc3nc2Nc2cccc(C(F)(F)F)c2)cc1Cl`, the results for the Potency in test [10] and in test [12] were 9.52 µM (active) and 5.35 µM (active), respectively. Further, the Potency result in [11] is “inactive”.

As to `Cc1cc(C)cc(NC(=O)Cn2c(=O)n(-c3ccc(C)c(C)c3)c(=O)c3oc4ccccc4c32)c1`, the Potency in [10] is 0.425 µM (active).

`COc1cccc(CNCc2cccn2-c2nnc(N3CCN(c4ccccc4)CC3)s2)c1`: the Potency in test [10] was 3.38 µM (active); in test [12], 9.52 µM (active).

In the case of `COc1ccc(-c2nc(SCC(=O)Nc3ccc4c(c3)OCO4)c(-c3ccc(OC)cc3)[nH]2)cc1`, the Potency in test [10] is 5.35 µM (active); in test [12], 0.849 µM (active).

With `Cc1nnc(N2CCC(C(=O)NCCc3ccccc3Cl)CC2)c2nn(-c3ccccc3)c(C)c12`, the results for the Potency in [10] and in [12] were 2.13 µM (active) and 1.9 µM (active), respectively.

Turning to `Cc1ccn2c(Nc3ccccc3C)c(-c3ccccn3)nc2c1`, the Potency was 19 µM (active) in test [10] and 0.952 µM (active) in [12].

Regarding `COc1ccc(NC(=O)C2CCCN(c3nnc(C)c4c(C)n(-c5ccccc5)nc34)C2)cc1Cl` (stereo not drawn), the Potency was 16.9 µM (active) in [10] and 5.35 µM (active) in test [12].

With `COc1ccc(CCNc2nc(SCc3ccccc3F)nc3ccccc23)cc1OC`, the Potency in test [10] is 0.151 µM (active).

Turning to `C[S+](=O)([O-])Nc1ccc(-c2ccc3nc(-c4cccc(OC(F)(F)F)c4)[nH]c3c2)cc1`, the Potency result in test [10] and in test [11] was “inactive” throughout.

In the case of `Cc1ccccc1CNC(=O)CCCn1c(=O)c2cccn2c2ccccc21`, the Potency in test [10] was 6.74 µM (active).

Take `Cc1ccc(C2=CC(c3ccccc3C)n3c(nc4ccccc43)N2)cc1` (stereo not drawn): the Potency in test [10] was 9.52 µM (active); in [12] it was 3.38 µM (active).

As for `Cc1ccc(-n2nc3c(N4CCCC(C(=O)NCc5ccccc5C)C4)nnc(C)c3c2C)cc1` (stereo not drawn), the Potency in test [10] was 9.52 µM (active); in [11], 1.69 µM (active).

On to `COc1ccc(CN(C2CCCCC2)[S+](C)(=O)[O-])cc1OC`, for which, in test [10], the Potency entry was “inactive”. The Potency in test [12] was 6.74 µM (active).

Take `CCOc1ccc(CNC(=O)Cn2c(=O)c3cccn3c3ccc(F)cc32)cc1OC`: the Potency result in [10] and in test [12] was “inactive” throughout.

For `COc1cc(C(=O)NC(c2ccc(Cl)cc2)c2cc(Cl)c3cccnc3c2O)cc(OC)c1OC` (stereo not drawn), the Potency result in test [10] was “inactive”. Also, the Potency in test [12] is 10.7 µM (active).

On to `COc1ccc(NC(=O)c2nc(SCc3ccc(F)cc3)ncc2Cl)cc1`, for which the Potency result in [10] was “inactive”. Further, the Potency in test [12] was 3.38 µM (active).

On to `O=C(Cn1c(=O)n(Cc2ccco2)c(=O)c2oc3ccccc3c21)Nc1ccccc1`, for which the Potency in [10] was 0.756 µM (active); in test [12], 4.77 µM (active).

For the compound `Cc1cc(NC(=O)C2CCN(S(=O)(=O)c3ccc4[nH]c(=O)oc4c3)CC2)ccc1Br`, the Potency in [10] was 16.9 µM (active); in test [12], 0.425 µM (active).

As for `CCOc1cc(CNC(=O)c2ccc(C)c(NC(=O)c3nsc4ccccc34)c2)ccc1OC`, the Potency entry in test [10] was “inactive”. The Potency in test [12] is 1.51 µM (active).
